# According to the supplement of paper PMC9262897, “Low-cost anti-mycobacterial drug discovery using engineered E. coli” (Nature Communications, 2022):
# Counter-ions that a name gives are not always drawn. ± gives the standard deviation of the averaged measurements.
# Experiments:
# Test in all cases: growth (OD600 after 10 h); higher = more growth (less inhibition)
# [1] = test system: E. coli TESEC Alr+ wild-type control; conditions: compound 0.1 mM; raw OD600 reference: median of DMSO wells 0.241, cell-free background 0.041
# Procedure: (§1)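 TESEC Mtb Alr E. coli, or the Alr+ wild-type control, in 384-well plates with Prestwick library compounds at 0.1 mM and 1% DMSO, across arabinose induction levels of 1E3 to 1E7 nM. Growth is read as OD600 after 10 h at 37 °C in triplicate biological replicates.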
# E. coli TESEC Mtb Alr [2] = conditions: compound 0.1 mM
# Procedure: as §1
# E. coli TESEC Mtb Asd = conditions: compound 0.1 mM
# Procedure: (§2)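 TESEC E. coli strains in which the native enzyme is deleted and replaced by arabinose-inducible Mtb Asd, DapB, CysH or TrpD, each grown in its selective medium. Strains were screened against the Prestwick library at 0.1 mM and 1% DMSO in 384-well format at low and high arabinose induction. Growth is read as OD600 after 10 h in triplicate.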
# E. coli TESEC Mtb DapB = conditions: compound 0.1 mM
# Procedure: as §2
# E. coli TESEC Mtb Alr [3] = conditions: compound 0.1 mM; remark: listed apart in the source
# Procedure: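 TESEC Mtb Alr E. coli (ΔaraC ΔtolC ΔentC Δalr ΔdadX, arabinose-inducible Mtb Alr) or the Alr+ wild-type control strain, grown in defined M9-fructose medium without D-alanine in 96-well plates with Prestwick library compounds at 0.1 mM and 1% DMSO. Low Alr induction is 0.1 µM arabinose and high induction is 10 mM arabinose.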
# [4] = arabinose 1000 nM, raw OD600 reference: median of DMSO wells 0.294, cell-free background 0.041
# [5] = arabinose 10000 nM, raw OD600 reference: median of DMSO wells 0.264, cell-free background 0.041
# [6] = arabinose 100000 nM, raw OD600 reference: median of DMSO wells 0.201, cell-free background 0.041
# [7] = arabinose 1000000 nM, raw OD600 reference: median of DMSO wells 0.193, cell-free background 0.041
# [8] = arabinose 10000000 nM, raw OD600 reference: median of DMSO wells 0.146, cell-free background 0.041
# [9] = arabinose induction (level): High, raw OD600 reference: median of DMSO wells 0.331, cell-free background 0.041
# [10] = arabinose induction (level): Low, raw OD600 reference: median of DMSO wells 0.417, cell-free background 0.041
# [11] = arabinose induction (level): High, raw OD600 reference: median of DMSO wells […], cell-free background 0.041
# [12] = arabinose induction (level): Low, raw OD600 reference: median of DMSO wells 0.227, cell-free background 0.041
# [13] = arabinose 100 nM, raw OD600 reference: median of DMSO wells 0.413, cell-free background 0.052
# [14] = arabinose 10000000 nM, raw OD600 reference: median of DMSO wells […], cell-free background 0.052
Compound,growth [1],growth (E. coli TESEC Mtb Alr [2]; [4]),growth (E. coli TESEC Mtb Alr [2]; [5]),growth (E. coli TESEC Mtb Alr [2]; [6]),growth (E. coli TESEC Mtb Alr [2]; [7]),growth (E. coli TESEC Mtb Alr [2]; [8]),growth (E. coli TESEC Mtb Asd; [9]),growth (E. coli TESEC Mtb Asd; [10]),growth (E. coli TESEC Mtb DapB; [11]),growth (E. coli TESEC Mtb DapB; [12]),growth (E. coli TESEC Mtb Alr [3]; [13]),growth (E. coli TESEC Mtb Alr [3]; [14])
CCOc1ccccc1OCC1CNCCO1 (centres undefined) [Viloxazine hydrochloride],0.236 ± 0.0043,0.294 ± 0.023,0.273 ± 0.0049,0.193 ± 0.011,0.196 ± 0.01,0.135 ± 0.0069,0.251 ± 0.022,0.386 ± 0.012,0.172 ± 0.029,0.211 ± 0.019,0.406 ± 0.011,0.366 ± 0.0079
COc1ccc(Cl)cc1C(=O)NCCc1ccc(S(=O)(=O)NC(=O)NC2CCCCC2)cc1 [Glibenclamide],0.122 ± 0.0053,0.166 ± 0.035,0.146 ± 0.004,0.144 ± 0.0077,0.0688 ± 0.0014,0.125 ± 0.0025,0.154 ± 0.02,0.218 ± 0.015,0.158 ± 0.013,0.173 ± 0.014,0.349 ± 0.12,0.0906 ± 0.0069
N#Cc1ccc(C(c2ccc(C#N)cc2)n2cncn2)cc1 [Letrozole],0.2404 ± 0.0017,0.308 ± 0.006,0.253 ± 0.0064,0.243 ± 0.028,0.16 ± 0.0045,0.146 ± 0.0044,0.243 ± 0.06,0.356 ± 0.086,0.213 ± 0.018,0.24 ± 0.032,0.394 ± 0.016,0.309 ± 0.016
CCCC1O[C@@H]2C[C@H]3[C@@H]4CCC5=CC(=O)C=C[C@]5(C)[C@H]4[C@@H](O)C[C@]3(C)[C@]2(C(=O)CO)O1 (some centres undefined) [Budesonide],0.1456 ± 0.0011,0.187 ± 0.0064,0.247 ± 0.0047,0.166 ± 0.015,0.112 ± 0.0012,0.141 ± 0.0021,0.309 ± 0.023,0.31 ± 0.025,0.167 ± 0.0066,0.231 ± 0.0093,0.4337 ± 0.004,0.269 ± 0.0039
CN1CCC(OC(c2ccccc2)c2ccccc2)CC1 [Diphenylpyraline hydrochloride],0.221 ± 0.013,0.294 ± 0.021,0.256 ± 0.0056,0.162 ± 0.0083,0.141 ± 0.0025,0.1486 ± 0.0014,0.237 ± 0.035,0.461 ± 0.077,0.211 ± 0.013,0.246 ± 0.0048,0.4078 ± 0.0034,0.303 ± 0.015
CCn1cc(C(=O)O)c(=O)c2ccc(C)nc21 [Nalidixic acid sodium salt],0.04987 ± 0.00029,0.0467 ± 0.0009,0.0394 ± 0.00056,0.0502 ± 0.0012,0.0413 ± 0.0013,0.05153 ± 0.00015,0.09847 ± 0.00049,0.0829 ± 0.0083,0.0992 ± 0.0072,0.0689 ± 0.0001,0.0753 ± 0.014,0.0595 ± 0.0029
Oc1c(Cl)cc(Cl)c2cccnc12 [Chloroxine],0.044 ± 0.00076,0.0429 ± 0.00083,0.0409 ± 0.00069,0.0435 ± 0.00076,0.0415 ± 0.00061,0.0495 ± 0.00057,0.0595 ± 0.0028,0.154 ± 0.05,0.0813 ± 0.015,0.117 ± 0.069,0.0554 ± 0.0075,0.0726 ± 0.013
CCN(CC)CCNC(=O)c1ccc(N)cc1 [Procainamide hydrochloride],0.239 ± 0.0037,0.306 ± 0.019,0.2558 ± 0.0023,0.209 ± 0.043,0.192 ± 0.002,0.141 ± 0.0042,0.341 ± 0.0095,0.42 ± 0.039,0.192 ± 0.015,0.201 ± 0.0082,0.408 ± 0.01,0.364 ± 0.0095
Cc1ccc(O)c([C@H](CCN(C(C)C)C(C)C)c2ccccc2)c1 [Tolterodine tartrate],0.163 ± 0.0078,0.245 ± 0.0098,0.283 ± 0.0087,0.201 ± 0.0068,0.148 ± 0.0076,0.191 ± 0.0035,0.245 ± 0.032,0.38 ± 0.025,0.198 ± 0.018,0.238 ± 0.036,0.417 ± 0.0075,0.3 ± 0.013
C[C@H](O)C(=O)Nc1c(I)c(C(=O)NC(CO)CO)c(I)c(C(=O)NC(CO)CO)c1I [Iopamidol],0.261 ± 0.011,0.323 ± 0.014,0.287 ± 0.012,0.217 ± 0.0049,0.195 ± 0.0084,0.166 ± 0.0031,0.443 ± 0.035,0.396 ± 0.035,0.221 ± 0.0036,0.249 ± 0.028,0.397 ± 0.022,0.338 ± 0.011
Nc1ccc(S(=O)(=O)NC(=O)c2ccccc2)cc1 [Sulfabenzamide],0.256 ± 0.012,0.321 ± 0.023,0.254 ± 0.005,0.221 ± 0.022,0.172 ± 0.0025,0.156 ± 0.0061,0.402 ± 0.12,0.409 ± 0.033,0.221 ± 0.016,0.245 ± 0.018,0.4062 ± 0.0031,0.334 ± 0.025
Nc1ccccc1S(N)(=O)=O [2-Aminobenzenesulfonamide],0.239 ± 0.0094,0.296 ± 0.019,0.255 ± 0.0044,0.198 ± 0.0049,0.187 ± 0.0032,0.137 ± 0.004,0.399 ± 0.029,0.49 ± 0.028,0.2 ± 0.019,0.202 ± 0.019,0.416 ± 0.013,0.343 ± 0.0096
CN(C)CCN(Cc1ccccc1)c1ccccn1 [Tripelennamine hydrochloride],0.203 ± 0.0015,0.281 ± 0.0071,0.254 ± 0.0058,0.181 ± 0.0046,0.184 ± 0.003,0.133 ± 0.004,0.232 ± 0.055,0.329 ± 0.1,0.177 ± 0.0099,0.209 ± 0.027,0.406 ± 0.0074,0.307 ± 0.0053
CNC1(C)C2CCC(C2)C1(C)C (centres undefined) [Mecamylamine hydrochloride],0.242 ± 0.006,0.307 ± 0.0084,0.293 ± 0.0071,0.214 ± 0.034,0.185 ± 0.016,0.156 ± 0.0054,0.266 ± 0.078,0.304 ± 0.093,0.187 ± 0.018,0.238 ± 0.012,0.433 ± 0.0029,0.312 ± 0.02
Cc1nnc(NS(=O)(=O)c2ccc(N)cc2)s1 [Sulfamethizole],0.254 ± 0.0053,0.288 ± 0.011,0.236 ± 0.004,0.211 ± 0.032,0.155 ± 0.0088,0.139 ± 0.0043,0.326 ± 0.045,0.433 ± 0.018,0.189 ± 0.0042,0.183 ± 0.0058,0.411 ± 0.011,0.33 ± 0.011
CN1C(=O)CC(c2ccccc2)C1=O (centres undefined) [Phensuximide],0.244 ± 0.0072,0.299 ± 0.0059,0.281 ± 0.0045,0.183 ± 0.022,0.231 ± 0.02,0.138 ± 0.011,0.338 ± 0.022,0.401 ± 0.035,0.174 ± 0.0062,0.219 ± 0.015,0.431 ± 0.015,0.357 ± 0.0052
CCc1cc(C(N)=S)ccn1 [Ethionamide],0.243 ± 0.0035,0.294 ± 0.0077,0.262 ± 0.005,0.236 ± 0.036,0.184 ± 0.0033,0.144 ± 0.0028,0.299 ± 0.05,0.324 ± 0.1,0.206 ± 0.011,0.217 ± 0.027,0.406 ± 0.0087,0.334 ± 0.02
